Measured values published in PubChem BioAssay.
The source made the active and inactive calls.

Experiments:
[1] = tested on: PRMT1 (protein arginine N-methyltransferase 1); assay: PRMT1 binders on small-molecule microarrays, primary screen, biochemical, small-molecule microarray, 635 nm fluorescence (AID 1088); settings: small-molecule microarray binding, higher = more signal;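 also: binding of Prmt1 protein to compounds spotted on small-molecule microarray slides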
[2] = yeast growth modulation, basal conditions, primary screen, YJM789 clinical isolate, OD600, 24 h (AID 1089);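 also: growth of clinical yeast isolate S. cerevisiae YJM 789 seeded 1000 cells per well; test concentration not given here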; settings: S. cerevisiae YJM789 growth, higher = more signal, called active from +8 up or from −8 down
[3] = fission yeast growth modulation, primary screen, strain 972, OD600, 24 h, no modulator (AID 1090);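 also: basal condition with compound alone and no growth modifier present; test concentration not given here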; settings: S. pombe 972 growth, higher = more signal, called active from +8 up or from −8 down
[4] = S. cerevisiae growth modulation with rapamycin, primary screen, strain BY4716, OD600, 96 h (AID 1091); settings: higher = more signal, called active from +8 up or from −8 down; also: test concentration not given here
[5] = biological target: Torsin-1A-interacting protein 2 (Homo sapiens) (UniProt Q8NFQ8); assay: LULL1 binders on small-molecule microarray, primary screen, cell lysate, human LULL1 lysate, 635/667 nm fluorescence (AID 1092); settings: hLULL1 lysate binding, 635 nm fluorescence, higher = more signal;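 also: probe is lysate of COS7 cells overexpressing human LULL1; score merges per-feature 667 nm fluorescence with signal-to-noise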
Torsin-1A-interacting protein 2 (Homo sapiens), sequence (Q8NFQ8 whole entry, looked up): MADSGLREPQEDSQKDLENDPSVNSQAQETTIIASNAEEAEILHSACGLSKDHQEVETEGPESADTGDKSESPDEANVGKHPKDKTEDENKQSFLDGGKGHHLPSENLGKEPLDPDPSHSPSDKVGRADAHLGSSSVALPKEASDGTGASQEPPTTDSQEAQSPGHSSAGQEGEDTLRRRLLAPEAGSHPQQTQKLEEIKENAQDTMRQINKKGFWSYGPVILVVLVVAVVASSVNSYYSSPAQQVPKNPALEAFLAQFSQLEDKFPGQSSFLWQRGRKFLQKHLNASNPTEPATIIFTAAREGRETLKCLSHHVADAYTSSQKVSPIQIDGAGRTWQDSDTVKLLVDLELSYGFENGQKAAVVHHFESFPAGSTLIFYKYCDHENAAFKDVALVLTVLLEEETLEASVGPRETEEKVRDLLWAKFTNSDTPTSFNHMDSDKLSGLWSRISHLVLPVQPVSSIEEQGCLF

[6] = E. coli growth modulation, two-sided OD650, primary screen, E. coli filamentation project, strain DRC41, 24 h (AID 1093); settings: OD650, 24 h, higher = more signal, called active from +8 up or from −8 down;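 also: MC1000 strain lacking acrAB efflux and sulA so SOS filamentation is blocked; test concentration not given here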
[7] = small-molecule microarray binders of probe aLefty2, primary screen, biochemical, biotinylated probe, 635/667 nm fluorescence (AID 1094); settings: higher = more signal;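 also: score merges spot fluorescence near 667 nm with spot signal-to-noise ratio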
[8] = tested on: Noggin (protein binding on small-molecule microarray); assay: Noggin binders on small-molecule microarray, primary screen, biochemical, 635/667 nm fluorescence (AID 1095); settings: 635 nm fluorescence, higher = more signal;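 also: score merges 667 nm feature fluorescence with signal to noise over triplicate slides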
[9] = biological target: Neurogenic locus notch homolog protein 3 (Homo sapiens) (UniProt Q9UM47); assay: NOTCH3 binders on small-molecule microarray, primary screen, biochemical, 635/667 nm fluorescence (AID 1096); settings: NOTCH3 binding, 635 nm fluorescence, higher = more signal
Neurogenic locus notch homolog protein 3 (Homo sapiens), sequence (Q9UM47 whole entry, looked up): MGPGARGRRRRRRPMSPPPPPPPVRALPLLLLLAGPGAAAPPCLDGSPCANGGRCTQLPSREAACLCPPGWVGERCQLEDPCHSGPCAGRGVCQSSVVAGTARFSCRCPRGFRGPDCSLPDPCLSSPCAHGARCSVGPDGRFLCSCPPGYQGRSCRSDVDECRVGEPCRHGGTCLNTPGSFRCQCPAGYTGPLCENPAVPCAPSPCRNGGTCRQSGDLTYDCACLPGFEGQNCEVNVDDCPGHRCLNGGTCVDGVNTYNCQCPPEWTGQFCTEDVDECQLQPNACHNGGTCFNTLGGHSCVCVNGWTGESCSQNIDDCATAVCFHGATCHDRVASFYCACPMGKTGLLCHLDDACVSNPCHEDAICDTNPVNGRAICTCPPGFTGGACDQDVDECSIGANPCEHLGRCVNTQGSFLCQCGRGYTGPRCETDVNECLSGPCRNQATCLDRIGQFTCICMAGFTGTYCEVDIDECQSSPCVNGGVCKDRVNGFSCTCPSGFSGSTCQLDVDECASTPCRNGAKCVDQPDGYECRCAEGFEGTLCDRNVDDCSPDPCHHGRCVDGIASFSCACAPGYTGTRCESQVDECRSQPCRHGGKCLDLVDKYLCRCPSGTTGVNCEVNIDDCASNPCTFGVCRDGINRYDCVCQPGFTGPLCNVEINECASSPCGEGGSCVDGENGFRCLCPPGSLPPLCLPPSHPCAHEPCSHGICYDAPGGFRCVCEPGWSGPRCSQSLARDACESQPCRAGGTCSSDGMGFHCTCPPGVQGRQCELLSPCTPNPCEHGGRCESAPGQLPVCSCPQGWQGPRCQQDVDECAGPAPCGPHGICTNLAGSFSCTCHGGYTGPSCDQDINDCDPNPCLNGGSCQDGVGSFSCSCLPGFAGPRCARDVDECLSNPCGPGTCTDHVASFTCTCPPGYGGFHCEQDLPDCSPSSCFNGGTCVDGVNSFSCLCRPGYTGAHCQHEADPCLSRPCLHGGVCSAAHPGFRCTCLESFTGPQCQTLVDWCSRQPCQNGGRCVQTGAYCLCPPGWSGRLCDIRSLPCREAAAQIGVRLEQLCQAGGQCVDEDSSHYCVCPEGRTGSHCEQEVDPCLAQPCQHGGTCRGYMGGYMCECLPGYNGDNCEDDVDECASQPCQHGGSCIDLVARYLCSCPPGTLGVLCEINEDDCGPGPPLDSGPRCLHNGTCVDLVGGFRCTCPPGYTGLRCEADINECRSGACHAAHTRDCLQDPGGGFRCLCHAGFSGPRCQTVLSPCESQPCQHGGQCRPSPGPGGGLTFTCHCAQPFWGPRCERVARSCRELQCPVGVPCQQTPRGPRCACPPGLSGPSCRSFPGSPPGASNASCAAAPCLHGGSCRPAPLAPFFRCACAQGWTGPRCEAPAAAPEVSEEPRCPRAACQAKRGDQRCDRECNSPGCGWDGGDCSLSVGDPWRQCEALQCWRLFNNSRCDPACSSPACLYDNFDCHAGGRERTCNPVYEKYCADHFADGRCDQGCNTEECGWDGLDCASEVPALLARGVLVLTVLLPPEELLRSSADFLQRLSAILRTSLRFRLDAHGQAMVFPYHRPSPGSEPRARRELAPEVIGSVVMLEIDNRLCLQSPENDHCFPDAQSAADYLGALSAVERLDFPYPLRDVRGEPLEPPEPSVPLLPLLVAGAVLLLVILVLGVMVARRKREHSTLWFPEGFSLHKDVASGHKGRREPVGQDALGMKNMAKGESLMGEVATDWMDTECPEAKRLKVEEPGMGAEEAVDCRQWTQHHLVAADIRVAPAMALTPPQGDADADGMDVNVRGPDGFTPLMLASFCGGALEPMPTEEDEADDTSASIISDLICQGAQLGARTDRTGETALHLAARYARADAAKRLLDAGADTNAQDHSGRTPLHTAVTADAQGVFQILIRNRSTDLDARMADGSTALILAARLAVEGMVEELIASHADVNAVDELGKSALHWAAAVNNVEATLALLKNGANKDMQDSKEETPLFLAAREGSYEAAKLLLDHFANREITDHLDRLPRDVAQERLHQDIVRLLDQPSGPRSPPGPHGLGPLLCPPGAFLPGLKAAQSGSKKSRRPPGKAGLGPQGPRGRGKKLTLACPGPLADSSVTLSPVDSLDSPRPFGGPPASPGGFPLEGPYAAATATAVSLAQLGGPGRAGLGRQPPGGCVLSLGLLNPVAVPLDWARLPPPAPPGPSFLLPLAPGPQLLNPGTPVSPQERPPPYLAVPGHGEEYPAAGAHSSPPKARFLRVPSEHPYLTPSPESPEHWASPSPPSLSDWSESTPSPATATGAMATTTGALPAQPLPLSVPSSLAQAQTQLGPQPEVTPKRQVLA

[10] = small-molecule microarray binders of probe aEGFR, primary screen, biochemical, biotinylated probe, 635/667 nm fluorescence (AID 1097); settings: higher = more signal;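 also: probe is a biotinylated anti-EGFR antibody binding compounds printed on slides; score combines fluorescence near 667 nm and signal to noise of each spot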

| SMILES | composite z-score [1] | z-score [2] | z-score [3] | z-score [4] | composite z-score [5] | z-score [6] | composite z-score [7] | composite z-score [8] | composite z-score [9] | composite z-score [10] |
| --- | --- | --- | --- | --- | --- | --- | --- | --- | --- | --- |
| COCCOC(=O)N1C(=O)[C@@]2(c3cc(C#CCC(C(=O)OC)C(=O)OC)ccc31)[C@H](C(=O)N1CCN(c3ncccn3)CC1)[C@H]1C(=O)O[C@H](c3ccccc3)[C@H](c3ccccc3)N1[C@@H]2c1ccccc1OCCO | 1.55 | 1.59 (inactive) | 1.33 (inactive) | 6.3 (inactive) | 1.88 | 0.156 (inactive) | -0.0726 | 1.71 | 1.06 | 0.0537 |
| COCC(=C=CC[C@@H](O)c1cccc(OCCO)c1)C[C@@H](O)c1ccccn1 | 0.523 | 1.09 (inactive) | -0.416 (inactive) | -0.648 (inactive) | 1.12 | 0.257 (inactive) | -0.193 | 0.657 | 0.599 | -0.137 |
| CC(C)N1C(=O)C[C@@](C(=O)NCC(F)(F)F)(c2ccc([N+](=O)[O-])cc2)[C@H]1c1ccc(CO)cc1 | 1.55 | -0.804 (inactive) | -1.63 (inactive) | -1.63 (inactive) | 3.32 | -0.29 (inactive) | -0.195 | 0.493 | 0.356 | -0.0987 |
| O=C1C[C@@](C(=O)NCCN2CCOCC2)(c2ccc([N+](=O)[O-])cc2)[C@@H](c2ccc(CO)cc2)N1CC12CC3CC(CC(C3)C1)C2 | 1.53 | -1.41 (inactive) | -17.2 (active) | -1.37 (inactive) | 3.31 | -2.26 (inactive) | 0.0211 | 1.4 | 1.09 | 0.0778 |
| Cc1ccc(S[C@]2(C(=O)NCCCN(C)C)CC(=O)N(Cc3cc(C(F)(F)F)cc(C(F)(F)F)c3)[C@@H]2c2ccc(CO)cc2)cc1 | 0.383 | -1.15 (inactive) | -0.79 (inactive) | -0.497 (inactive) | 0.923 | -0.356 (inactive) | -0.0478 | -0.768 | -1.5 | -0.113 |
| O=C(N1CCCCC1)[C@]1(Cc2ccccc2)N=C(c2ccc(OCCCO)cc2)O[C@@H]1c1ccccc1 | 1.28 | -0.425 (inactive) | -1.52 (inactive) | 3.64 (inactive) | 2.84 | -0.331 (inactive) | 0.18 | -0.281 | 0.586 | 0.303 |
| COC(=O)[C@@]1(Cc2ccc(F)cc2)[C@H]2c3cc(C(=O)N(C)C)n(Cc4cc(F)c(F)c(F)c4)c3C[C@H]2CN1C(=O)c1ccccc1 | -0.0972 | 0.0065 (inactive) | 1.72 (inactive) | 2.54 (inactive) | 3.07 | -0.535 (inactive) | 0.376 | -0.592 | 1.03 | 0.487 |
| COC(=O)[C@@]1(Cc2ccc(F)cc2)[C@H]2c3cc(C(=O)N4CCCC4)n(CCCNc4ncc(C(F)(F)F)cc4Cl)c3C[C@H]2CN1C(=O)c1ccccc1 | -0.954 | 1.62 (inactive) | 2.15 (inactive) | 2.65 (inactive) | 2.65 | -0.87 (inactive) | 0.83 | -0.756 | 0.696 | 0.476 |
| O=C1C2C=CC(C(O)CCc3ccccc3)N(Nc3ccccc3F)C2C(=O)N1c1ccccc1 (stereo not given) | 1.49 | -0.566 (inactive) | 0.624 (inactive) | -0.378 (inactive) | 3.28 | -0.0741 (inactive) | 0.183 | 0.279 | 1.08 | 0.0059 |
| C=C(COC)/C(=C/C[C@@H](OC(=O)c1ccncc1)c1ccc(CO)o1)c1cc(C(=O)OC)ccc1OC | 1.53 | 0.102 (inactive) | -0.262 (inactive) | -0.127 (inactive) | 2 | 0.564 (inactive) | -0.178 | 1.68 | 1.07 | 0.0878 |
| O=C(c1ccccc1)N1Cc2ccccc2C[C@@]2(COC(c3ccc(OCCCO)cc3)=N2)C1=O | 1.55 | -1.1 (inactive) | -11.1 (active) | 3.57 (inactive) | 3.39 | 0.0571 (inactive) | 0.0478 | 0.779 | 1.04 | -0.0439 |
| COc1ccc(C(O)C2C=CC3C(=O)N(Cc4ccccc4)C(=O)C3N2n2cnnc2)cc1OCc1ccccc1 (stereo not given) | 0.953 | -1.56 (inactive) | 0.0901 (inactive) | -0.62 (inactive) | 2.59 | 1.69 (inactive) | 0.114 | 0.0181 | 0.331 | -0.0512 |
| COCCOC(=O)N1C(=O)[C@@]2(c3cc(C#CCNC(N)=O)ccc31)[C@H](C(=O)N1CCN(c3ncccn3)CC1)[C@H]1C(=O)O[C@H](c3ccccc3)[C@H](c3ccccc3)N1[C@@H]2c1ccc(OCCO)cc1 | 1.57 | 1.51 (inactive) | 0.383 (inactive) | 4.36 (inactive) | 2.34 | -0.351 (inactive) | 0.0158 | 0.707 | 1.1 | -0.0271 |
| COCCOC(=O)N1C(=O)[C@@]2(c3cc(C#CCC(C(=O)OC)C(=O)OC)ccc31)[C@H](c1ccccc1OCCO)N1[C@H](c3ccccc3)[C@H](c3ccccc3)OC(=O)[C@H]1[C@@H]2C(=O)NC[C@H](O)c1ccccc1 | 1.54 | 1.78 (inactive) | 2.17 (inactive) | 5.84 (inactive) | 2.32 | -0.036 (inactive) | 0.032 | 1.62 | 1.05 | 0.379 |
| CCCC[C@@H]1C[C@H]1[C@@H](NC(=O)c1ccco1)c1ccc(-c2ccccc2)cc1 | 1.11 | 0.186 (inactive) | 0.316 (inactive) | 0.569 (inactive) | -0.397 | -1.45 (inactive) | 0.0682 | 0.61 | 0.234 | 0.0258 |
| CCCCN1CC=CC23O[C@@H]4C=CCCOC(=O)C4[C@H]2C(=O)N(CCCCCCO)[C@@H]3C1=O (stereo not given in full) | 1.31 | -0.0739 (inactive) | -0.576 (inactive) | 0.2 (inactive) | 1.74 | -0.444 (inactive) | -0.462 | -0.235 | 0.294 | -0.227 |
| CC(C)OC(=O)C=C1C[C@@H](c2ccccn2)O[C@@H](c2ccccn2)O1 | 0.875 | -0.0723 (inactive) | 0.228 (inactive) | -1.36 (inactive) | 0.0473 | 0.0183 (inactive) | -0.224 | 1.25 | 0.0527 | 0.0494 |
| CCCCC(CC)C(O)C1C=CC2C(=O)N(Cc3ccccc3)C(=O)C2N1n1cnnc1 (stereo not given) | 0.249 | -0.279 (inactive) | -0.359 (inactive) | -0.435 (inactive) | 0.77 | -1.05 (inactive) | -0.0238 | -0.0141 | -0.22 | -0.0253 |
| COC(=O)[C@@]1(Cc2ccc(OC)cc2)[C@H]2c3cc(C(=O)N4CCCC4)n(CCN4CNCC4=O)c3C[C@H]2CN1C(=O)c1ccccc1 | -0.871 | 0.503 (inactive) | 0.706 (inactive) | 0.429 (inactive) | 3.77 | -0.977 (inactive) | 1.42 | -0.364 | 0.293 | 1.15 |
| CN1C(=O)C2C=CC(C(O)c3ccco3)N(Nc3ccccc3)C2C1=O (stereo not given) | 0.941 | 0.312 (inactive) | 0.899 (inactive) | 1.74 (inactive) | 2.52 | -1.37 (inactive) | 0.0569 | 0.139 | 0.275 | -0.0976 |
| COc1ccc(/C=C/C=O)cc1 | 0.722 | 1.17 (inactive) | -7.83 (inactive) | 1.01 (inactive) | -0.714 | 0.0062 (inactive) | -0.15 | 0.775 | 0.271 | -0.045 |
| CN1C(=O)C2C=CC(C(O)c3ccc([N+](=O)[O-])cc3)N(N3CCCCC3)C2C1=O (stereo not given) | 0.957 | 0.462 (inactive) | 0.647 (inactive) | 0.19 (inactive) | 2.69 | -1.74 (inactive) | 0.347 | -0.245 | 1.07 | 0.161 |
| C[C@H]1C2[C@H](Cc3ccccc3)NC(=O)[C@]23C(=O)N[C@H](Cc2ccccc2)C(=O)N2CCC[C@H]2C(=O)NC/C=C\C/C=C/C3[C@@H]2O[C@]12C (stereo not given in full) | 0.178 | -0.662 (inactive) | -1.06 (inactive) | -1.19 (inactive) | 0.392 | 0.132 (inactive) | -0.175 | 0.177 | 0.492 | -0.13 |
| O=C1O[C@H](c2ccccc2)[C@H](c2ccccc2)N2[C@H]1[C@@H](C(=O)N1CCCCCCC1)[C@]1(C(=O)Nc3ccc(C#CCCO)cc31)[C@H]2c1ccccc1OCCO | 1.55 | 2.09 (inactive) | -13.6 (active) | 4.15 (inactive) | 5.15 | 0.689 (inactive) | 1.96 | 2.41 | 1.01 | 1.34 |
| COc1ccc([Si](C)(C)[C@H]2[C@H](CCO)O[C@@]3(C(=O)N(Cc4ccc(N(C=O)c5ccccc5)cc4)c4ccccc43)[C@@H]2C)cc1 | 0.258 | 1.09 (inactive) | 0.302 (inactive) | 25.2 (active) | 1.12 | 0.759 (inactive) | -0.107 | 0.0352 | 0.033 | -0.162 |
| CC1(C)C2C=C(C(O)C3C=CC4C(=O)NC(=O)C4N3Nc3ccc(Cl)cc3Cl)C[C@@H]1C2 (stereo not given in full) | 0.804 | -7.63 (inactive) | -6.77 (inactive) | 0.722 (inactive) | 1.33 | -2.98 (inactive) | 0.374 | 0.178 | 0.996 | 0.279 |
